The supplement of paper PMC6555819

Test system: VDR:RXRa (NR concentration 270 nM, RXRa partner concentration 90 nM)
Experiment: PBM binding z-score (relative to random genomic background probes); higher = stronger binding; sequences stand for … in GC…GCGATTGACAGCGTAGAATGAAGG
Experimental: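 Protein-binding microarray (Agilent 4x180K custom design, double-stranded 60-nt probes: 5' GC cap, 34-nt variable region, 24-nt constant primer region; full probe sequence given). Purified or IVT nuclear receptor:RXRα heterodimers (3:1 NR:RXRα, mostly 270:90 nM) or homodimers were incubated for 1 h in PBS with 2% milk and no ligand, then detected with Alexa488 antibodies. Fluorescence from o1-orientation probes (~5 replicates averaged) was converted to z-scores against 500 random hg19 background probes. Variable regions are seed direct-repeat (DR0–DR5) sites, all their single-nucleotide variants and half-site ablations.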

Sequence | PBM binding z-score
TCTTGTAGATCAACCGGAGGTTAAGAAAGATCGA | 0.672
TCTTATAGGTAATACAGGTGAAAGTCGGCATCTA | 1.36
GATACAGGGTCTAGGCCAGAGTACGCGTATTGAT | -0.508
TCGAATAGGTTAGGGGCATTCAGAATGGCGTCGA | 0.8
CCTAGCAGTCCAGGGTCACTCAAGCATTTCGCTT | 2.69
AGAACGAGGGCAATGAGTTGATCGCACGGGTGGC | 5.13
CTTACTGGGCCATCAGGTCATTGATATCAACGTT | 1.91
CCTTACGGGTCAATGACAGGTTATAGCATTTGGA | 3.29
CCTACTGGGCCAAATAGGTCATTGATGCCGATAA | 2.51
CTCGAAAGGTCGGTTGAGGTGAGTCTACGGATAA | 2.45
TATACAGGGTCGAAGGCCAGAGTACGAATGTCGA | 1.56
ATATGTAGGTTAGATCCGGGTCATTCAGGCTATG | 3.5
TTACCAACGTGAGCTGAGGTCGTTGATCCAACTC | 1.21
AGAACGCGGGCACGCTGAGTTGATAGCAGAGTAG | -0.403
TACCCTAGGTCATGCGGGCCAGTATAGTGTCGGC | 3.23
ATATGTAGGTTACATCCGCGTCATTCAGGCTATG | 0.515
ATCTCTAGGTAAAAGTTCAGGGAATCCCGAGGAT | 1.54
TTACCACGGTGAAGGTCGTTGATCCCTCTGTAGA | 0.957
ACTATTAGTTGGCTTAGGGCAACCGATACGACGC | 0.158
CCCGACAGGTGAGAAGGTAACTCAGCCTCGATTA | -0.17

Sequence | PBM binding z-score
CCTGCAAGGTCATGGTCAGCTAATCTACAGTATG | 4.76
CGTCCAAGGTCAGAGTGGTCAGTGAATGCCGAGT | 3.87
ATCTCTAGGTAACCAAGTACAGTGAATGCCGAAC | 1.19
CCTACTGGGCCAAAAAGGACATTGATGCCGATAA | 0.106
ATCTCTAGGTGACCAAGTTCAGTGAATGCCGAAC | 4.77
AGAATGAGGTTATTCGTAGATCAGGGAAGAAAGT | 1.78
CCAGACAGGTGAGAAGGTTACTCAGCCTCGATTA | 0.635
TCTATTAGTTGATTAGGGCAACCCAAACAGCGGA | 0.694
CCTACTGGGCCAAGATCATTGATCAGTCAAAGCA | -0.601
CGAACTAGGTCATACAGGACAGTGAATACATTGA | 3.99
CGAACTAGGTCACCGGAAGGTCAAAGTCCGCATG | 5.8
TCATCTAGGTAATACAGGTGAAAGTCGGCATCTA | 0.916
ATCTCTAGGTAAAAGTTCTGTGAATCCCGAGGAT | -0.0345
TCTTGTAGGTCAGCAGGTTAAGAAAGCTGGCCAA | 3.54
AATACAGGGTCACTAGGCTAGAGTAGGTACGAAT | 4.05
ATCTCTAGGTAACAAGTTCAGTCAAAGAGAGGAC | 1.74
GGAACGAGGACAAAGTTGATAGCATCTGTCGACG | -0.104
GGAACGAGGGCATTCGAGATGATAGCATGGCGAT | 1.45
CCAACTGGGCCATTCAGAGGTCATTGATCATATG | 3.92
GCTGCTAGGTCAACTGATGGTCAGATAAAGCTCG | 1.82
